# According to PubChem BioAssay (EPA / NIEHS):
# A structure can be active in one record and inactive in another. Calls of active or inactive are those of the source. Rule for the calls: active = hit-call score of the fitted dose curve at least 0.9, where 1 is the maximum; inactive = score below 0.9.
# Read-out: Thrombomodulin, THBD (gene 7056)
# Assay: BSK_CASM3C_Thrombomodulin: BioMAP Diversity Plus: CASM3C Assay for Thrombomodulin Biomarker Activity (AID 2283051);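 note: thrombomodulin protein level measured by ELISA 24 h after dosing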
# Conditions: primary human coronary artery smooth muscle cells; actives raise or lower the signal
Compound,AC50,outcome
CCn1c2ccccc2c2cc(N)ccc21,2.7 µM (active),–
Cc1ccc(Nc2ccc(O)c3c2C(=O)c2ccccc2C3=O)cc1,–,inactive
Cc1ccc(O)c(C(C)(C)C)c1,–,inactive
CCCCCCCCCCCCCCCCCC(=O)OCC(CC)CCCC (stereo unspecified),–,inactive
CCCCC(CC)COCCC#N (stereo unspecified),–,inactive
C[C@H]1C[C@@H]2[C@H]([C@@H](O)C[C@@]3(C)[C@H]2CC[C@]3(O)C(=O)CO)[C@@]2(C)C=CC(=O)C=C12,–,inactive
O=P(c1ccccc1)(c1ccccc1)c1ccccc1,–,inactive
CC(C)Oc1ccccc1O,–,inactive
CC(=O)/C=C/C1=C(C)CCCC1(C)C,–,inactive
CC[Si](OC(C)=O)(OC(C)=O)OC(C)=O,–,inactive
CNC[C@H](O)c1cccc(O)c1,–,inactive
O=[N+]([O-])c1cc(C(F)(F)F)ccc1Cl,–,inactive
CCCCCCCCCC=O,–,inactive
COc1cc(C=O)ccc1OC(=O)C(C)C,–,inactive
Nc1cc([N+](=O)[O-])ccc1O,20 µM (active),inactive
CCc1c(C)cc(N)c(CC)c1N,–,inactive
C=C(C)C(=O)O[C@H]1C[C@@H]2CC[C@@]1(C)C2(C)C,–,inactive
CC(=O)O[C@]1(C(C)=O)CC[C@H]2[C@@H]3C[C@H](C)C4=CC(=O)CC[C@]4(C)[C@H]3CC[C@@]21C,–,inactive
CC1COc2ccccc2N1C(=O)C(Cl)Cl (stereo unspecified),–,inactive
CC(C)(COC(=O)c1ccccc1)COC(=O)c1ccccc1,–,inactive
CC(C)c1ccc(C(C)C)cc1,–,inactive
CCC(=O)OCc1ccccc1,–,inactive
CC(=O)OCCC(C)CC(C)(C)C (stereo unspecified),–,inactive
CC1CCC(C(C)CS)CC1S (stereo unspecified),29.1 µM (active),–
CC(=O)[C@H]1CC[C@H]2[C@@H]3CC=C4C[C@@H](O)CC[C@]4(C)[C@H]3CC[C@]12C,–,inactive

# Read-out: Tissue Factor, F3 (gene 2152)
# Assay: BSK_CASM3C_TissueFactor: BioMAP Diversity Plus: CASM3C Assay for Tissue Factor Biomarker Activity (AID 2283052);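 note: cell surface tissue factor protein level read by ELISA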
# Conditions: primary human coronary artery smooth muscle cells; actives raise or lower the signal
Compound,outcome,AC50
CCn1c2ccccc2c2cc(N)ccc21,inactive,–
Cc1ccc(Nc2ccc(O)c3c2C(=O)c2ccccc2C3=O)cc1,inactive,–
Cc1ccc(O)c(C(C)(C)C)c1,–,36.3 µM (active)
CCCCCCCCCCCCCCCCCC(=O)OCC(CC)CCCC (stereo unspecified),inactive,–
CCCCC(CC)COCCC#N (stereo unspecified),inactive,–
C[C@H]1C[C@@H]2[C@H]([C@@H](O)C[C@@]3(C)[C@H]2CC[C@]3(O)C(=O)CO)[C@@]2(C)C=CC(=O)C=C12,inactive,–
O=P(c1ccccc1)(c1ccccc1)c1ccccc1,inactive,–
CC(C)Oc1ccccc1O,inactive,–
CC(=O)/C=C/C1=C(C)CCCC1(C)C,inactive,–
CC[Si](OC(C)=O)(OC(C)=O)OC(C)=O,inactive,–
CNC[C@H](O)c1cccc(O)c1,inactive,–
O=[N+]([O-])c1cc(C(F)(F)F)ccc1Cl,inactive,–
CCCCCCCCCC=O,inactive,–
COc1cc(C=O)ccc1OC(=O)C(C)C,inactive,–
Nc1cc([N+](=O)[O-])ccc1O,inactive,–
CCc1c(C)cc(N)c(CC)c1N,inactive,–
C=C(C)C(=O)O[C@H]1C[C@@H]2CC[C@@]1(C)C2(C)C,–,9.73 µM (active)
CC(=O)O[C@]1(C(C)=O)CC[C@H]2[C@@H]3C[C@H](C)C4=CC(=O)CC[C@]4(C)[C@H]3CC[C@@]21C,inactive,–
CC1COc2ccccc2N1C(=O)C(Cl)Cl (stereo unspecified),–,4.8 µM (active)
CC(C)(COC(=O)c1ccccc1)COC(=O)c1ccccc1,inactive,–
CC(C)c1ccc(C(C)C)cc1,–,35.5 µM (active)
CCC(=O)OCc1ccccc1,inactive,–
CC(=O)OCCC(C)CC(C)(C)C (stereo unspecified),inactive,–
CC1CCC(C(C)CS)CC1S (stereo unspecified),inactive,–
CC(=O)[C@H]1CC[C@H]2[C@@H]3CC=C4C[C@@H](O)CC[C@]4(C)[C@H]3CC[C@]12C,inactive,–

# Read-out: Interferon-gamma inducible Protein 10 (IP10), CXCL10 (gene 3627)
# Assay: BSK_hDFCGF_IP10: BioMAP Diversity Plus: hDFCGF Assay for Interferon-gamma inducible Protein 10 (IP10) Biomarker Activity (AID 2283053)
# Conditions: primary human foreskin fibroblasts; actives raise or lower the signal
# Outline: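 Primary foreskin fibroblasts, human; 24 h compound exposure; IP-10 by ELISA; bidirectional fit vs DMSO.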
Compound,outcome,AC50
CCn1c2ccccc2c2cc(N)ccc21,inactive,–
Cc1ccc(Nc2ccc(O)c3c2C(=O)c2ccccc2C3=O)cc1,inactive,–
Cc1ccc(O)c(C(C)(C)C)c1,–,34.9 µM (active)
CCCCCCCCCCCCCCCCCC(=O)OCC(CC)CCCC (stereo unspecified),inactive,–
CCCCC(CC)COCCC#N (stereo unspecified),–,20 µM (active)
C[C@H]1C[C@@H]2[C@H]([C@@H](O)C[C@@]3(C)[C@H]2CC[C@]3(O)C(=O)CO)[C@@]2(C)C=CC(=O)C=C12,inactive,–
O=P(c1ccccc1)(c1ccccc1)c1ccccc1,inactive,–
CC(C)Oc1ccccc1O,inactive,–
CC(=O)/C=C/C1=C(C)CCCC1(C)C,inactive,–
CC[Si](OC(C)=O)(OC(C)=O)OC(C)=O,inactive,–
CNC[C@H](O)c1cccc(O)c1,inactive,–
O=[N+]([O-])c1cc(C(F)(F)F)ccc1Cl,inactive,–
CCCCCCCCCC=O,inactive,–
COc1cc(C=O)ccc1OC(=O)C(C)C,inactive,–
Nc1cc([N+](=O)[O-])ccc1O,inactive,–
CCc1c(C)cc(N)c(CC)c1N,inactive,–
C=C(C)C(=O)O[C@H]1C[C@@H]2CC[C@@]1(C)C2(C)C,–,35.2 µM (active)
CC(=O)O[C@]1(C(C)=O)CC[C@H]2[C@@H]3C[C@H](C)C4=CC(=O)CC[C@]4(C)[C@H]3CC[C@@]21C,inactive,–
CC1COc2ccccc2N1C(=O)C(Cl)Cl (stereo unspecified),inactive,–
CC(C)(COC(=O)c1ccccc1)COC(=O)c1ccccc1,inactive,–
CC(C)c1ccc(C(C)C)cc1,inactive,–
CCC(=O)OCc1ccccc1,inactive,–
CC(=O)OCCC(C)CC(C)(C)C (stereo unspecified),inactive,–
CC1CCC(C(C)CS)CC1S (stereo unspecified),–,4.25 µM (active)
CC(=O)[C@H]1CC[C@H]2[C@@H]3CC=C4C[C@@H](O)CC[C@]4(C)[C@H]3CC[C@]12C,inactive,–
